Out of some 290,000 compounds screened, about 110 (0.038%) were called active. Inconclusive results (about 3%) are left out. Calls come from the whole dose curve; as a rule, active = well fitted inhibition curve with a large enough effect in the polarisation, with a control signal flat (not every such curve was filed as active); inconclusive = small, poorly fitted or top-dose-only effect, or effect the other way, or a change in a side signal; inactive = no such curve, though single readings can be large or run the other way; the % refers to the polarisation. The list comes from a sample in which actives are over-represented; it also holds similar structures and randomly drawn compounds.
molecular target: Histone-lysine N-methyltransferase 2A (Homo sapiens) (UniProt Q03164); assay: qHTS Fluorescence Polarization Assay for Inhibitors of MLL CXXC domain - DNA interaction; details: MLL-CXXC / FITC-HOXA9 DNA fluorescence polarization; series mostly up to 115 µM; activity change, negative = inhibition: at the top concentration
Text: NIH Chemical Genomics Center [NCGC] NIH Molecular Libraries Probe Production centers Network [MLPCN] MLPCN Grant: DA027717-01A1 Assay Submitter (PI): John Bushweller NCGC Assay Overview: The MLL (Mixed Lineage Luekemia) gene is involved in chromosomal translocation that results in either acute lymphoid leukemia (ALL) or acute myeloid leukemia (AML). Chromasomal translocation of MLL gene is responsible for the fusion of N-terminal MLL to more than 60 different partner genes in frame. Many of the MLL partner genes contain transcription activation domains or function as transcriptional activators. Despite the heterogeneity of fusion partners, the N-terminus of MLL fusion proteins always consists of the N-terminal menin binding motif and the CXXC domain. The MLL-CXXC domain specifically recognizes unmethylated CpG sequences of the HOX-A gene. Disruption of the MLL-CXXC and HOX-A gene interaction leads to down regulation of HOX-A gene expression and may potentially reverse leukemogenesis. We have miniaturized and optimized an in-vitro assay to screen for inhibitors of the MLL-CXXC domain and HOX-A DNA interaction, which could have utility in MLL fusion leukemias.
The affinity purified MLL-CXXC domain, unlabeled HOX-A9 DNA strand, fluorescein (FLSN) labeled HOX-A9 DNA strand were kindly supplied by the laboratory of Dr. John Bushweller, University of Virginia. All reagents were stored in single use aliquots at -80C. Assay Reagents: Assay buffer: 50 mM TRIS-HCl pH 7.5, 50 mM NaCl, 1 mM DTT. Add 0.05% BSA prior to reaction setup. Assay Procedure: 1.Dispense 1 ul of a 7 uM MLL-CXXC solution prepared in assay buffer into column 1-48. 2.Transfer 23 nl of compounds and unlabeled HOX-A9 per well. 3.Incubate for 5 minutes at ambient. 4.Dispense 1ul of a 50 nM FLSN-HOX-A9 solution prepared in assay buffer into columns 1-48 5.Centrifuge for 30 seconds at 1000 RPM. 6.Incubate for 30 minutes at ambient. 7.Read using the Envision reader fluorescent polarization protocol.

Histone-lysine N-methyltransferase 2A (Homo sapiens), sequence (Q03164 whole entry, looked up, the tested form may be a part): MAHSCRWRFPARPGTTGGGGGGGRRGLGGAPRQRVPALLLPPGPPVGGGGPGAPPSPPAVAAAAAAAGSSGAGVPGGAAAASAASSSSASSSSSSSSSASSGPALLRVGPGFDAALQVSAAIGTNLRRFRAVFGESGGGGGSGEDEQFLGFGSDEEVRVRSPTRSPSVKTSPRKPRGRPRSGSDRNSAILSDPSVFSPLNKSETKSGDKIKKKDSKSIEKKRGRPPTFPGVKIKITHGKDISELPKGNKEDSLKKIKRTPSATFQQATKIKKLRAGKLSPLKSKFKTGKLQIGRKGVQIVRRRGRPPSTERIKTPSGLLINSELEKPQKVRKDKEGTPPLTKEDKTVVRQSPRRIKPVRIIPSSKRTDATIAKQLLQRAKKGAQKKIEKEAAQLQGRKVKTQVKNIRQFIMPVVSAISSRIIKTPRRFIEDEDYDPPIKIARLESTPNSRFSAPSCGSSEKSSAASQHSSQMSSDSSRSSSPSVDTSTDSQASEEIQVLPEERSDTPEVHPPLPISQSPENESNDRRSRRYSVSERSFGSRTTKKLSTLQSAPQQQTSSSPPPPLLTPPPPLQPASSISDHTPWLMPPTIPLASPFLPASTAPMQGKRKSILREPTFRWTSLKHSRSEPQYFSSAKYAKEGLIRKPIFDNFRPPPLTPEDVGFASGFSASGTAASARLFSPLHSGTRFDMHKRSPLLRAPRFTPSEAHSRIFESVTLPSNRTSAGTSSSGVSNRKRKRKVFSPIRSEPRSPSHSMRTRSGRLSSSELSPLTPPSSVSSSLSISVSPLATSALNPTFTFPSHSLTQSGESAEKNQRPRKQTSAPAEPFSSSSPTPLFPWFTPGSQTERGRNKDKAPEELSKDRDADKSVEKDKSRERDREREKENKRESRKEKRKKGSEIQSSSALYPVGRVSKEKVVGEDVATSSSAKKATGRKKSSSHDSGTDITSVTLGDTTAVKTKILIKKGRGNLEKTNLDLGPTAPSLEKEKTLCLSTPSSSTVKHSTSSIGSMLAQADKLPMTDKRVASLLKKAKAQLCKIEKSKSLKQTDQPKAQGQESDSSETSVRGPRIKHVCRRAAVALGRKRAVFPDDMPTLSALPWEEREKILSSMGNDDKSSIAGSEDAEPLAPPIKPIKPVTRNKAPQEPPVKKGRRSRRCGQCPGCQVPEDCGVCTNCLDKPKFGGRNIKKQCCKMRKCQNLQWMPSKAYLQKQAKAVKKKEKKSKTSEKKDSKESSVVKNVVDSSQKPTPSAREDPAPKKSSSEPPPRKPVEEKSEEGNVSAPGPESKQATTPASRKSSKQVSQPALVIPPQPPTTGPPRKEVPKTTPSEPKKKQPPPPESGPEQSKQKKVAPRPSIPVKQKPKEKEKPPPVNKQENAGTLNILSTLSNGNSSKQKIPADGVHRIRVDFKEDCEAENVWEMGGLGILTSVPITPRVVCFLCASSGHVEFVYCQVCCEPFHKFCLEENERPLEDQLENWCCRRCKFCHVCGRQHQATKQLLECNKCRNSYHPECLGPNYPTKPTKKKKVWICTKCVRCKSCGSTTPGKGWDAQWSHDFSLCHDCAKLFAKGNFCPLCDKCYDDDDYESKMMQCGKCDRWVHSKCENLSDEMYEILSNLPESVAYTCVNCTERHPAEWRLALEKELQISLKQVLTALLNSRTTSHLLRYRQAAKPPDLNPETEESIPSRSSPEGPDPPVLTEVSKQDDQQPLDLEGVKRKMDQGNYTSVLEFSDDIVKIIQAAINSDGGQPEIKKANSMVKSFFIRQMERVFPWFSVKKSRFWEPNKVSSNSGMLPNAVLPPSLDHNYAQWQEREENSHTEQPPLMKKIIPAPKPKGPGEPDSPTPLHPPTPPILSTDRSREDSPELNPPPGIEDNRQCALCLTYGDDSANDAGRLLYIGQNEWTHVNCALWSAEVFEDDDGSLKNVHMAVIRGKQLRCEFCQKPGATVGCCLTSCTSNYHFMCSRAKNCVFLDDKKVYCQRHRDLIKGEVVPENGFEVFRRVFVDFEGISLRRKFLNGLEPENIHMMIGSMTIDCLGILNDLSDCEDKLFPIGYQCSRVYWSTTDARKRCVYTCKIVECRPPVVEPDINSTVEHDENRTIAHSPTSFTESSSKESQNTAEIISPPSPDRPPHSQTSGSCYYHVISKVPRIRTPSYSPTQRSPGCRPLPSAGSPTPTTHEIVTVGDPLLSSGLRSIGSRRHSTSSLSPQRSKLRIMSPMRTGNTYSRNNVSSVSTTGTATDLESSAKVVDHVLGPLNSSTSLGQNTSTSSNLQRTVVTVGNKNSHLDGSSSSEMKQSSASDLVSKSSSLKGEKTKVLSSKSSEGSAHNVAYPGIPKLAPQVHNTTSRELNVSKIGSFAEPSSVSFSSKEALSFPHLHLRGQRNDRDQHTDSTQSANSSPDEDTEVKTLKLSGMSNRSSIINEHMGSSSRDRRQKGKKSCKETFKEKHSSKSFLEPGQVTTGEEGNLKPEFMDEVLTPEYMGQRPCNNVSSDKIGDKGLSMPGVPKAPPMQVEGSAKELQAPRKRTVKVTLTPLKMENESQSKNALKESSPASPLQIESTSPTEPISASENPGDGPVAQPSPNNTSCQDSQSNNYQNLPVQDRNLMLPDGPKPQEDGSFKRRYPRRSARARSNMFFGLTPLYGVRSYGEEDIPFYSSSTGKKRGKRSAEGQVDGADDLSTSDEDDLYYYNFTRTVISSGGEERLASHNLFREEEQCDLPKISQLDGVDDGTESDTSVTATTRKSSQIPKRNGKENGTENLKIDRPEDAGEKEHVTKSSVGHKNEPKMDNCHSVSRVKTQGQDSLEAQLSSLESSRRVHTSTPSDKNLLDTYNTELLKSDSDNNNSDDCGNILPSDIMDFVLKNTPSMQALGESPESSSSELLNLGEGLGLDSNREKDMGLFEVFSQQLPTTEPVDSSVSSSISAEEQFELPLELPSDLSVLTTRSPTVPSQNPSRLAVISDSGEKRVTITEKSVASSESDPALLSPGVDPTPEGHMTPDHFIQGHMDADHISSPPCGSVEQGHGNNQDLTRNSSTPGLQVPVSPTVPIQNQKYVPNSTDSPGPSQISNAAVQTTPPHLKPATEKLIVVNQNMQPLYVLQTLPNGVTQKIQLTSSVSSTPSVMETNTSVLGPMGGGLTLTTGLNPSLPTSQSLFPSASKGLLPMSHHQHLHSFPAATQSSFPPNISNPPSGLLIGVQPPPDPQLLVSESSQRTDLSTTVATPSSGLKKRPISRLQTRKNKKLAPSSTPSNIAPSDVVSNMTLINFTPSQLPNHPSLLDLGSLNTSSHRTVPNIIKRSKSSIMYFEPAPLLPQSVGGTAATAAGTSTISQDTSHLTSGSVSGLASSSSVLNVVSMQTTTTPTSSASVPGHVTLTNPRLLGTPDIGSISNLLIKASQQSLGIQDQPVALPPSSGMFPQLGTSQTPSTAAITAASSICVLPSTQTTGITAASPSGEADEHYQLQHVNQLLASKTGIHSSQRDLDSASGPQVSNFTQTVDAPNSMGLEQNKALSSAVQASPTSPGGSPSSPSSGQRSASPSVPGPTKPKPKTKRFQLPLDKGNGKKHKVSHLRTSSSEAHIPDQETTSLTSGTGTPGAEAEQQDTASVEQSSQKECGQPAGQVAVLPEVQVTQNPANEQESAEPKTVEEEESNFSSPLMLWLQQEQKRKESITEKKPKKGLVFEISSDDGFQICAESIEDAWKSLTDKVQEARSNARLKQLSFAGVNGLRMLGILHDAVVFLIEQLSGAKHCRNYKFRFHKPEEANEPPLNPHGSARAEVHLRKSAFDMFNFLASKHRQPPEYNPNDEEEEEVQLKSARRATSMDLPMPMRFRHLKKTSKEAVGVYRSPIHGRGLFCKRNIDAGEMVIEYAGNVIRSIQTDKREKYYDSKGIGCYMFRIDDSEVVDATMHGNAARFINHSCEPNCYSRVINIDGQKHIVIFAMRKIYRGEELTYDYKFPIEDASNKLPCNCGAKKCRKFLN

Activity change, negative = inhibition, inactive:
Cc1cc(N=Nc2ccc3ccccc3c2)ccc1O -3.97%
C[C@H](NC(=O)C1CC(=O)N(c2ccc3c(c2)OCCO3)C1)C(=O)N1CCC(C(=O)O)CC1 (some centres undefined) 13.2%
O=C(COc1ccc(Cl)cc1Cl)N/N=C/c1ccccn1 24%
CCN(CC(=O)Nc1ccc2c(c1)OCO2)S(=O)(=O)c1ccccc1 4.81%
CC(C(=O)Nc1ccc(O)c(C(=O)O)c1)N1C(=O)/C(=C/c2cccs2)SC1=S (centres undefined) 15.5%
Cc1ccc(OCC(=O)Nc2ccc(C(=O)O)cc2NC(=O)COc2ccc(C)c(C)c2)cc1C 16.9%
O=C(CN1CCC(NC(=O)C2CC2)CC1)Nc1ccccc1[N+](=O)[O-] 2.95%
O=C(NCc1ccccc1)C(c1ccccc1)N(C(=O)c1csnn1)c1ccc(F)cc1 (centres undefined) 21.8%
O=C(COc1ccc(Cl)cc1)Nc1ccc2c(c1)OCO2 -10.7%
C=CC1(C)CC(=O)C2(O)C(C)(O1)C(OC(C)=O)C(O)C1C(C)(C)CCC(O)C12C (centres undefined) 2.28%
C=C1C(=CC=C2CCC[C@@]3(C)[C@@H]2CC[C@H]3[C@H](C)CCCC(C)C)C[C@@H](O)C[C@@H]1O -2.06%
COC(=O)c1ccccc1NC(=O)C1(S(=O)(=O)c2ccc(Cl)cc2)CC1 3.5%
CCCCC(=O)Nc1c2c(nn1-c1ccc([N+](=O)[O-])cc1)CS(=O)(=O)C2 21.7%
COc1cccc(N(CC(=O)NC2CCCC2)C(=O)Cn2nnc(-c3ccc(C)o3)n2)c1 25.6%
COc1ccc(C)cc1Nc1nc(C)nc2c1oc1ccccc12 15.3%
O=C(Nc1cccc(-n2cnnn2)c1)c1cccnc1 2.3%
Cc1ccc(C(C(=O)NCC2CCCO2)N(C(=O)c2snc(C(N)=O)c2N)c2ccc(C(C)C)cc2)o1 (centres undefined) 5.15%
O=C(NCCCN1CCCCC1)C1CC(=O)N(CCc2ccccc2)C1 (centres undefined) 3.45%
COc1ccc(C)cc1N(C(=O)Cn1nnc(-c2ccc(C)o2)n1)C(C(=O)NC1CCCC1)c1ccncc1 (centres undefined) -1.23%
COc1cccc(CNC(=O)COc2cc(O)c3c(c2)OC(C)(C)CC3=O)c1 4.19%
Cc1cccc(-c2noc(CCC(=O)NC3CCCC3)n2)c1 3.93%
O=C(c1ccccc1)N1CCN(C(=O)c2cc3nc(-c4ccccc4)cc(C(F)(F)F)n3n2)CC1 -7.71%
Cc1cccc(OCC(O)CN2CCN(S(=O)(=O)c3ccc(C)cc3C)CC2)c1 (centres undefined) -3.59%
CC(=O)c1c(C)n(-c2ccc(C)cc2)c2ccc(O)cc12 8.81%
O=C(CCS(=O)(=O)c1ccccc1)NC1CCCC1 -6.29%
Cc1cccc(C)c1NC(=O)CS(=O)CC(=O)N1CCN(c2ccccc2)CC1 (centres undefined) 2.84%
CCOC(=O)[C@@H]1[C@H]2COc3ccc(Br)cc3[C@H]2N2C(=O)N(c3ccc(Cl)cc3)C(=O)[C@@]12C -3.58%
Cc1ccc(-c2noc(CNC(=O)c3ccoc3C)n2)cc1 -2.13%
O=C1C2CCCN2C(=O)N1CCCCN1CCN(c2cccc(C(F)(F)F)c2)CC1 (centres undefined) -0.642%
Cc1cnc(C(=O)Oc2cccc(Cl)c2Cl)cn1 -0.91%
Cc1cccn2c(=O)c3cc(C(=O)NCCN4CCOCC4)c(=N)n(Cc4cccnc4)c3nc12 2.89%
Cc1ccc(S(=O)(=O)NCCCn2ccnc2)cc1C(=O)NC(C)C -5.36%
Cn1c(N2CCOCC2)c(C=O)c2ccccc21 -5.67%
CN1C(=O)CN2CCc3ccccc3C2c2cc(Cl)ccc21 (centres undefined) 6.84%
COc1ccccc1N1CCN(C(=O)c2cc(=O)c3cc(C)ccc3o2)CC1 -8.72%
C[C@]12CC[C@@H]3c4ccc(O)cc4C[C@@H](CCCCCCCCCS(=O)CCCC(F)(F)C(F)(F)F)C3[C@@H]1CC[C@@H]2O (some centres undefined) 5.98%
CS(=O)(=O)N(CC(=O)Nc1ccc(F)cc1)C1CCCCC1 -8.63%
CCOc1cc(C(=O)O)ccc1OCCOc1ccccc1 3.09%
O=S(=O)(NC1CCCCC1N1CCN(c2ccccc2F)CC1)c1ccccc1 (centres undefined) -0.732%
CC(C)NC(=O)C(c1ccc(F)cc1)N(C(=O)CCC(=O)Nc1ccccn1)c1ccccc1F (centres undefined) -3.67%
C/C(=N\NC(=O)c1ccoc1C)c1ccccc1O 21.1%
CN(C(=O)c1ccccc1)c1nccnc1C#N -18.4%
CCc1ccccc1NC(=S)Nc1cc(OC)c(NC(=O)C(C)C)cc1OC 3.05%
Cc1ccc(S(=O)(=O)c2nc(-c3cccs3)oc2NCc2cccnc2)cc1 6.33%
COc1ccc2c(c1OC)C(=O)N(c1ccc(O)cc1)C2 -1.66%
CC(=O)c1nn(-c2cccc(C(F)(F)F)c2)c(=O)[nH]c1=O 48.5%
O=C(Nc1nnc(S(=O)(=O)N2CCCCCC2)s1)c1cccc(Br)c1 -14.9%
O=C(NCCc1ccccn1)c1nc(Cn2cc([N+](=O)[O-])cn2)no1 0.842%

Potency, inactive:
Cc1ccc(C(=O)NCC(=O)OCc2nnc(-c3ccccc3)o2)cc1
